This is part of a sample that, as a whole, favours compounds with a hit. Of some 83,000 tested, about 20% had one in any assay.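 Plates (96-well) were seeded with cells, treated with compound at one concentration, and incubated for 48 hours before percent growth was determined.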 A number with no mark means an inactive call. The source made the active and inactive calls. Rule for the calls: active = growth percent below 10; inactive = the rest.

The source of these data is PubChem BioAssay (NCI).

What all share (assay): NCI-60 one-dose screen, 48 h (100 = growth as untreated, 0 = no growth, -100 = all killed)
What all share (details): 10 µM unless noted

Test [1] concerns SK-MEL-2 melanoma.
The subject of test [2] is EKVX NSCLC.
Test [3] deals with SN12C renal.
The test system of test [4] is UO-31 renal.
Test [5] deals with TK-10 renal.
The subject of test [6] is ACHN renal.
Test [7] deals with CAKI-1 renal.
In test [8] the test system is A498 renal.
Test [9] has as its system CCRF-CEM leukemia.
The test system of test [10] is MOLT-4 leukemia.

For the compound `CCCCc1nc(Cl)c(C2CC(c3ccc(S(N)(=O)=O)cc3)=NN2c2cc(Cl)cc(Cl)c2)[nH]1` (stereo not given), the growth in test [1] is 47.2%; in test [2], 51.3%; in test [3] it was 48.6%; in [4] it was 58.3%; in test [5], 84.6%; in test [6], 59.7%. Also, the growth is 40.5% in test [7], 81.7% in test [8], 26.2% in [9] and 12.3% in test [10].
Turning to `CCCCOc1nc2ccc(C)cc2cc1/C=C/C(=O)/C=C(O)/C=C/c1cc2cc(C)ccc2nc1OCCCC`, the growth is 103% in [1]; 102% in test [2]; 111% in test [3]; 97.7% in [4]; 102% in test [5]; 102% in test [6]. The growth is 98.1% in test [7], 116% in [8], 97.6% in test [9] and 98.8% in test [10].
On to `COc1ccccc1CNCCCN1C(=O)c2ccc3c4c(ccc(c24)C1=O)C(=O)N(CCCCNCCCN)C3=O`, for which the growth was -46.1% (active) in [1]; 48.1% in [2]; -80.2% (active) in [3]; 48.3% in test [4]; 36.7% in test [5]; 28.1% in test [6]. For the same compound, the growth in test [7] was 94.1%; in [8], 87.9%; in [9], 2.26% (active); in [10] it was -21.7% (active).
With `Cc1c2c(cc3c1[nH]c1ccccc13)C=NCC2`, the growth in test [1] is 109%; in test [2] it was 80%; in test [3], 90.8%; in test [4], 80%; in [5] it was 113%; in test [6], 96.9%. In addition, the growth in [7] is 92.9%; in test [8] it was 71.7%; in test [9], 75.9%; in test [10], 83.3%.
As for `O=C1C=CN2C(=O)CC=CC2[C@@H]1O` (stereo not given in full), the growth in [1] was 113%; in test [2], 121%; in test [3], 106%; in [4], 78.2%; in [5] it was 118%; in [6] it was 109%. Also, the growth in test [7] is 109%; in test [8] it was 108%; in test [9] it was 96.3%; in [10] it was 109%.
Regarding `C=C1C(=O)O[C@H]2[C@H]1CC/C(COC(=O)N[C@@H](Cc1c[nH]c3ccccc13)C(=O)OC)=C\CC[C@@]1(C)O[C@@H]21`, the growth is 41.3% in test [1]; 55.4% in [2]; 33.4% in [3]; 41.3% in test [4]; -23.2% (active) in [5]; 7.04% (active) in test [6]. The growth in test [7] was 29.7%; in test [8], 91.9%; in [9] it was -12.3% (active); in test [10], -13.2% (active).
Consider `CC1OC(n2c3ccccc3c3c4c(c5c6ccccc6[nH]c5c32)C(=O)N(CCN2CCOCC2)C4=O)CC(O)C1O` (stereo not given), for which the growth is 99.7% in test [1]; 56.7% in test [2]; 19.8% in [3]; 25.5% in test [4]; 58.5% in test [5]; 8.9% (active) in [6]. For the same compound, the growth in test [7] is 14.9%; in [8], 47.5%; in test [9], 27%; in test [10], 6.7% (active).
Turning to `c1ccc(CCn2cccc2)nc1`, the growth is 101% in [1]; 107% in test [2]; 102% in test [3]; 94.3% in test [4]; 99.7% in [5]; 104% in test [6]. Further, the growth in test [7] is 91.1%; in [8], 105%; in test [9], 105%; in test [10], 18.7%.
In the case of `CC(=O)c1ccc(N2C(=O)c3ccc(Oc4ccccc4)cc3C2=O)cc1`, the growth in test [1] is 110%; in test [2] it was 94.1%; in test [3] it was 98.4%; in [4] it was 92.5%; in test [5] it was 105%; in [6] it was 107%. The growth in test [7] was 101%; in [8], 91.5%; in test [9] it was 134%; in [10], 115%.
`O=C(/C=C/c1ccc(F)cc1)N1CCN(C(=O)/C=C/c2ccc(C(F)(F)F)cc2)CC1`: the growth in test [1] was 118%; in test [2], 93.1%; in [3], 106%; in test [4], 89.7%; in test [5], 105%; in [6] it was 115%. Besides, the growth was 97.3% in [7], 130% in test [8], 103% in test [9] and 115% in test [10].
For the compound `CCOC(=O)CCN(CCC(=O)OCC)c1ccccc1`, the growth in [1] was 96.7%; in [2], 115%; in test [3] it was 110%; in test [4], 77.8%; in test [5], 101%; in test [6], 100%. For the same compound, the growth in test [7] is 116%; in test [8], 127%; in [9] it was 61.7%; in test [10], 96.5%.
`O=C(/C=C/c1ccccc1Br)c1cccc(OCCCCOc2cccc(C(=O)/C=C/c3ccccc3Br)c2)c1`: the growth in [1] was 104%; in test [2], 102%; in test [3], 96.6%; in [4], 81.3%; in [5], 117%; in test [6], 98.6%. Further, the growth is 91.9% in test [7], 108% in test [8], 88.5% in test [9] and 91.6% in [10].
With `CC(=O)NC1C(O[C@H]2C[C@H]3[C@@H]4CC=C5C[C@@H](O)CC[C@]5(C)[C@H]4CC[C@]3(C)[C@H]2[C@H](C)C(=O)CCC(C)C)OCC(O)C1O` (stereo not given in full), the growth in test [1] was -15.9% (active); in test [2] it was 46.3%; in test [3], 89.6%; in test [4], 1.5% (active); in [5] it was 60.4%; in test [6], 44.3%. The growth is 30.2% in [7], -20.3% (active) in test [8], 11.5% in test [9] and -8.22% (active) in test [10].
Consider `CCn1c(=O)c(C(=O)NCCCO)c(O)c2ccccc21`, for which the growth was 112% in [1]; 65.6% in test [2]; 104% in [3]; 86.9% in test [4]; 180% in [5]; 102% in test [6]. Also, the growth in [7] is 116%; in [8], 109%; in test [9], 103%; in test [10] it was 100%.
As to `CCCCCCCCN(CCCCCCCC)C(=O)CCl`, the growth in test [1] is 108%; in test [2], 108%; in [3] it was 93.8%; in test [4] it was 73.3%; in test [5], 108%; in test [6], 100%. Also, the growth in test [7] was 44.9%; in test [8], 99.8%; in test [9], -33.4% (active); in test [10], 90.6%.
Regarding `O=C(NO)c1ccc(CNc2cccc3nc(C4CC4)n(-c4ccccc4)c(=O)c23)cc1`, the growth in test [1] was 53.7%; in test [2] it was 42.2%; in test [3], 15.5%; in test [4], 3.57% (active); in test [5] it was 13.6%; in [6], 3.75% (active). Moreover, the growth in [7] was 7.51% (active); in test [8] it was 13.7%; in test [9] it was -13.3% (active); in test [10] it was -21.7% (active).
For `CCCCc1nc(Cl)c(C2CC(c3ccc(S(N)(=O)=O)cc3)=NN2c2ccc(C#N)cc2)[nH]1` (stereo not given), the growth in [1] is 91%; in [2], 89.5%; in [3], 83%; in test [4], 70.5%; in test [5], 100%; in [6], 101%. For the same compound, the growth was 67.6% in [7], 74.2% in [8], 86.8% in test [9] and 76.1% in test [10].
On to `O=C(O)c1ccccc1Oc1cc(-c2ccco2)nc(OCCN2CCOCC2)n1`, for which the growth is 100% in test [1]; 113% in test [2]; 97.3% in test [3]; 87.6% in [4]; 97.4% in [5]; 107% in [6]. Moreover, the growth is 96.2% in test [7], 104% in test [8], 94.2% in test [9] and 101% in test [10].
Consider `C[Si](C)(C)C(c1ccccc1)c1ccccc1`, for which the growth in test [1] is 127%; in [2], 109%; in [3] it was 102%; in [4], 82.3%; in [5], 108%; in test [6], 93.1%. Moreover, the growth in [7] is 86.2%; in test [8] it was 99.7%; in test [9] it was 79.4%; in test [10], 81.8%.
Regarding `CCN(CC)c1ccc(/C=N/N=C(N)N)cc1`, the growth was 49.1% in test [1]; 76.5% in [2]; 67.3% in test [3]; 51.4% in test [4]; 63.4% in test [5]; 43.6% in [6]. The growth in [7] was 45.1%; in [8], 43.9%; in [9], 36%; in test [10] it was 49.1%.
As to `C=C(C)[C@@H]1CC[C@]2(C(=O)NC(COC(=O)C(Cl)Cl)(COC(=O)C(Cl)Cl)COC(=O)C(Cl)Cl)CC[C@]3(C)[C@H](CC[C@@H]4[C@@]5(C)CC[C@H](OC(C)=O)C(C)(C)[C@@H]5CC[C@]43C)[C@@H]12`, the growth was 76.5% in [1]; 57.7% in [2]; 37% in test [3]; 55.4% in test [4]; 75.8% in test [5]; 51.1% in [6]. In addition, the growth is 48.4% in test [7], 99.5% in test [8], 18.3% in [9] and 6.2% (active) in test [10].
Turning to `C#CCO[C@H]1CC[C@H](OCC#C)[C@@H]2[C@H]1[C@H]1C[C@@H]3[C@@]4(C)CCC[C@@](C)(C(=O)OC)[C@@H]4CC[C@@]23C=C1C(C)C`, the growth in test [1] was 85%; in test [2], 74.4%; in test [3], 86.3%; in [4], 50.5%; in test [5] it was 93.7%; in test [6], 92.6%. Also, the growth in [7] is 59.3%; in test [8], 108%; in test [9] it was -52.9% (active); in [10], 56.2%.
Turning to `COc1ccc(-c2cnnn2-c2nonc2-n2cccc2)cc1`, the growth is 54.6% in test [1]; 55.6% in [2]; 43.9% in test [3]; 44.2% in [4]; 63.7% in test [5]; 48.2% in test [6]. Also, the growth was 45.5% in test [7], -4.22% (active) in test [8], 14.1% in [9] and 5.61% (active) in test [10].
Take `CCN(CC)CCNC(=O)n1cc(-c2ccncc2)c(-c2ccc(Cl)c(OC)c2)n1`: the growth in test [1] was 96.1%; in test [2], 61.8%; in test [3], 90.7%; in test [4], 69.2%; in test [5], 26.9%; in test [6] it was 77.6%. Also, the growth is 99.7% in test [7], 95.5% in [8], 98.3% in [9] and 82% in test [10].
